These results are taken from the supplement of paper PMC11219838.

Unmarked numbers belong to inactive results.

This experiment has as its system Caenorhabditis elegans L1 (N2). Briefly: survival and reproduction score of C. elegans L1 (0: 0-10 living worms, 1: 11-20, 2: 21-50, 3: >50, 4: overgrown) (score 0-4); higher = more worms, less nematicidal, active = 1 or less; extreme values may be limits of the assay. Conditions: 60 µM; 6 days; temperature: 20 °C. In short, it runs like this: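 Worm survival and reproduction were recorded as an ordinal score of living worms per well, read under a dissection microscope. Each 96-well well held about 20 synchronized C. elegans N2 L1s with E. coli HB101 in liquid NGM and compound at 60 µM final (0.6% v/v DMSO), sealed and shaken at 200 rpm, 20 °C, for 6 days. Scores ranged from 0 (0–10 worms) to 4 (overgrown, starved) and were the mean of two biological replicates.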
Consider `N#Cc1ccc(CSc2nnc(-c3ccncc3)o2)cc1`, for which the “survival and reproduction score” value was 4. Next, `CCN(CC)C(=O)CSc1nnc(-c2ccc(Br)cc2)o1`: 4; `Clc1cc(Br)ccc1OCc1nc(-c2ccccc2)no1`: 4; `CCOc1ccccc1-c1nnc(SCC(=O)N2CCC(C)CC2)o1`: 4. For `CCCCC(=O)Nc1ccccc1-c1nc(-c2cccnc2)no1` the value was 4; for `O=C(CSc1nnc(-c2ccccc2Cl)o1)Nc1nccs1`, 4; for `Cc1ccc(-c2nc(-c3cccnc3)no2)cc1Cl`, 0 (active). For `Cc1ccccc1-c1nnc(SCc2ccccc2Cl)o1` the value was 4; for `c1ccc(-c2nnc(SCc3nc4ccccc4[nH]3)o2)cc1`, 4; for `Cc1ccc(NC(=O)CSc2nnc(-c3ccccc3)o2)c(C)c1`, 4. On to `Cc1cccc(-c2noc(COc3ccc(Cl)cc3)n2)c1`, for which the “survival and reproduction score” value was 4. For `CC1CC(C)CN(C(=O)CSc2nnc(-c3ccccc3)o2)C1` (centres undefined) the value was 4.

For the compound `COc1ccc(-c2nnc(SCC(=O)Nc3ccc(C)cc3Br)o2)cc1`, the “survival and reproduction score” value is 4. For `Cc1cccc(-c2noc(C3CCCCC3)n2)c1` the value was 3.5; for `Cc1ccc(C)c(-c2nc(-c3ccncc3)no2)c1`, 0 (active); for `Cc1ccc(-c2nnc(SCc3ccc(Br)cc3)o2)cc1`, 4.

`COc1ccc(CCC(=O)Nc2ccc(-c3noc(-c4ccccc4C)n3)cc2)cc1`: the “survival and reproduction score” value was 4. For `O=C(Nc1ccccc1-c1nc(-c2ccncc2)no1)c1ccc(Cl)cc1` the value was 4; for `COc1cccc(-c2noc(COc3ccc(Br)cc3)n2)c1`, 4. Next, `CCOc1ccccc1-c1nnc(SCC(=O)Nc2nccs2)o1`: 4; `CCOc1nc(-c2ccc(C)cc2)ccc1-c1noc(CC)n1`: 4; `Cc1cccc(-c2noc(-c3ccc(C)cc3Cl)n2)c1`: 4. Next, `Brc1cccc(-c2noc(-c3ccc4c(c3)OCO4)n2)c1`: 4; `Cc1cccc(OCc2nc(-c3ccncc3)no2)c1C`: 4; `Cc1ccc(OCc2nc(-c3ccccc3Cl)no2)c(C)c1`: 4. As for `Cc1ccccc1OCc1nc(-c2ccc3c(c2)OCO3)no1`, the “survival and reproduction score” value is 4.

In the case of `Clc1ccc(-c2noc(-c3ccccc3Cl)n2)cc1`, the “survival and reproduction score” value is 3. `N#Cc1ccccc1CSc1nnc(-c2ccncc2)o1`: the “survival and reproduction score” value is 4. Next, `O=C(CSc1nnc(-c2ccncc2)o1)Nc1cc(Cl)cc(Cl)c1`: 4; `Cc1ccc(-c2noc(-c3ccccc3C)n2)cc1`: 0 (active). Next, `CCOc1nc(-c2ccc(C)cc2)ccc1-c1noc(-c2ccncc2)n1`: 4; `COc1cccc(-c2nc(-c3ccc(F)cc3)no2)c1`: 4; `COc1ccc(-c2noc(CSc3nc4cc(C)ccc4[nH]3)n2)cc1`: 4. For the compound `CNC(=O)c1ccccc1-c1nc(-c2ccc(F)cc2)no1`, the “survival and reproduction score” value was 4. With `COc1ccc(C)cc1NC(=O)CSc1nnc(-c2ccc(Br)cc2)o1`, the “survival and reproduction score” value is 4. For `C=CCOc1ccc(-c2nc(-c3cccnc3)no2)cc1` the value was 0 (active); for `COc1ccc(-c2noc(-c3cccc(C)c3)n2)cc1`, 0 (active). Next, `Cc1cc(OCc2nc(-c3ccccn3)no2)cc(C)c1Cl`: 4. For `CCOc1ccccc1-c1nc(-c2ccc(NC(=O)CCc3ccc(OC)cc3)cc2)no1` the value was 4.
